# PubChem BioAssay (NCI)
# The panel holds about 83,000 compounds, 20% with a hit somewhere; the sample as a whole holds those more often.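 Single-dose data. Exposure time 48 hours. Values below 10 considered active.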 A number with no mark means an inactive call. Active and inactive are the calls of the source.
# Key:
# Assay in all cases: NCI-60 one-dose screen, 48 h (100 = growth as untreated, 0 = no growth, -100 = all killed)
# HCT-15 colon = conditions: 10 µM unless noted
# HT29 colon = conditions: 10 µM unless noted
# SNB-75 CNS = conditions: 10 µM unless noted
# U251 CNS = conditions: 10 µM unless noted
# PC-3 prostate = conditions: 10 µM unless noted
# SK-MEL-5 melanoma = conditions: 10 µM unless noted
# UACC-62 melanoma = conditions: 10 µM unless noted
# LOX IMVI melanoma = conditions: 10 µM unless noted
# SK-MEL-28 melanoma = conditions: 10 µM unless noted
# EKVX NSCLC = conditions: 10 µM unless noted
# SN12C renal = conditions: 10 µM unless noted
# UO-31 renal = conditions: 10 µM unless noted
# TK-10 renal = conditions: 10 µM unless noted
# ACHN renal = conditions: 10 µM unless noted
# CAKI-1 renal = conditions: 10 µM unless noted
# A498 renal = conditions: 10 µM unless noted
# CCRF-CEM leukemia = conditions: 10 µM unless noted
# MOLT-4 leukemia = conditions: 10 µM unless noted
# SNB-19 CNS = conditions: 10 µM unless noted
# SK-MEL-2 melanoma = conditions: 10 µM
SMILES,growth (HCT-15 colon),growth (HT29 colon),growth (SNB-75 CNS),growth (U251 CNS),growth (PC-3 prostate),growth (SK-MEL-5 melanoma),growth (UACC-62 melanoma),growth (LOX IMVI melanoma),growth (SK-MEL-28 melanoma),growth (EKVX NSCLC),growth (SN12C renal),growth (UO-31 renal),growth (TK-10 renal),growth (ACHN renal),growth (CAKI-1 renal),growth (A498 renal),growth (CCRF-CEM leukemia),growth (MOLT-4 leukemia),growth (SNB-19 CNS),growth (SK-MEL-2 melanoma)
Cc1nc(NC(=O)N2CCC[C@H]2C(N)=O)sc1-c1ccnc(C(C)(C)C(F)(F)F)c1,30.4%,4.8% (active),24.8%,33.4%,43.3%,61.8%,23.8%,18.8%,49.2%,41.1%,57.7%,25.1%,13.3%,36.9%,17.8%,1.67% (active),35.9%,8.66% (active),,
O=C(Cn1ccnc1)Nc1ccc(-c2nc3ccccc3s2)cc1,87%,93.3%,88.8%,71.9%,65.9%,39.2%,82.9%,73.4%,105%,61.4%,84.6%,60.4%,81.8%,90.3%,66.2%,57.5%,69.1%,68.1%,,
CN1CCN(c2ccc(OC(F)(F)F)c(Nc3ncc4c(n3)-c3c(c(C(N)=O)nn3CCO)CC4)c2)CC1,10.7%,10.3%,,25.4%,36.8%,23.4%,35.9%,25.6%,88.7%,35.7%,25.9%,35.3%,53.5%,37.1%,28.4%,-5.99% (active),18.2%,18.3%,23.4%,
COC1CCC(N2C(=O)CNc3ncc(-c4ccc(C(C)(C)O)nc4)nc32)CC1 (stereo not given),10.1%,5.39% (active),,2.23% (active),8.06% (active),-45.2% (active),-21% (active),2.43% (active),-8.74% (active),10.9%,7.07% (active),-10.7% (active),-13.4% (active),7.04% (active),-1.6% (active),-23.8% (active),11.4%,0.972% (active),13.5%,
COc1c(C(NC(=O)c2ccccc2)c2sccc2C)cc(Cl)c2cccnc12 (stereo not given),101%,94.1%,,88.6%,83.2%,98.4%,93%,98.1%,114%,100%,94.1%,89.9%,98.4%,104%,95.4%,,83.9%,85.7%,,108%
CC(C)(C)c1ccc(Cn2cc(CSc3nc4ccccc4s3)nn2)cc1,99.7%,99.6%,,93.3%,96.1%,106%,88.4%,,96.4%,98.3%,90.8%,65.2%,88.7%,97.2%,82.9%,87%,95%,95.7%,89.8%,
COc1cc(-c2nc(C(=O)NCC(=O)O)nn2-c2ccc(Cl)cc2)cc(OC)c1OC,102%,106%,,96.6%,94.3%,98.3%,104%,84.9%,104%,91.7%,101%,90.5%,117%,112%,,107%,84.2%,100%,,120%
CN1[C@@H]2CC[C@H]1/C(=C\c1ccccc1)C1=C2[C@@H](c2ccccc2)C(C#N)=C(N)O1,81.1%,67.7%,,77.7%,72.8%,74.1%,73.9%,97.8%,104%,98.4%,75.2%,61.7%,89.5%,97.4%,87.4%,70.3%,70.6%,67.4%,83.6%,
CC(C)(C)c1nc(-c2cccc(NS(=O)(=O)c3c(F)cccc3F)c2F)c(-c2ccnc(N)n2)s1,90.8%,8.76% (active),,113%,100%,61.1%,30.9%,24.5%,37.1%,97.7%,80.1%,37.1%,65.2%,59.3%,56.4%,135%,59%,39.4%,111%,
CC(C)=CCc1cc2c(cc1O)C1=C(C(=O)C3=C(C1=O)S(=O)(=O)CCN3)C(C=C(C)C)O2 (stereo not given),-11.5% (active),-30.5% (active),,-81.3% (active),10.2%,-99.5% (active),-32.3% (active),,-75.9% (active),-26.1% (active),-36.7% (active),-2.94% (active),7.58% (active),-22.1% (active),,-70% (active),1.85% (active),-38.2% (active),-91.1% (active),
Cc1cc2c3c(cccc3c1)C(=O)c1ccccc1-2,93.5%,94.9%,,98.8%,93.6%,95.2%,85.1%,,105%,78.1%,97%,60.5%,106%,97.6%,,93.2%,118%,87.2%,97.8%,105%
C#Cc1cccc(Nc2ncnc3cc4c(cc23)OCCOCCOCCO4)c1,68.8%,57%,,57%,57.3%,58.1%,32.9%,51%,57.6%,42.5%,42%,27.2%,7.84% (active),16.3%,,24.1%,73.3%,53.3%,60.9%,
Cc1cnc(Nc2ccc(OCCN3CCCC3)cc2)nc1Nc1cccc(S(=O)(=O)NC(C)(C)C)c1,5.6% (active),-41.8% (active),,15.9%,20%,-90.4% (active),-23.1% (active),-79.4% (active),-10.7% (active),26.4%,12.6%,-96.3% (active),-40% (active),-40.8% (active),-88.3% (active),-95.3% (active),1.67% (active),1.26% (active),21.3%,
CCN1CCN(Cc2ccc(NC(=O)Nc3nc(-c4cc(OC)c(OC)c(OC)c4)cs3)cc2C(F)(F)F)CC1,-12.6% (active),0.541% (active),,15.3%,6.09% (active),-95.3% (active),-68.4% (active),,-51.3% (active),26.8%,28.9%,53.2%,62.4%,20.8%,55.2%,51.6%,0.288% (active),-18.9% (active),33.7%,
C=C1C[C@H](O)[C@H](Br)C(C)(C)[C@@]12CCC(C)=C(Cl)C2,-4.29% (active),3.04% (active),,20.4%,16.6%,-60.8% (active),-11.8% (active),-5.6% (active),30.1%,13.5%,22.6%,37.1%,31%,24.2%,16.3%,,21.6%,-8.16% (active),40.7%,
CC(C)CC(=O)Nc1n[nH]c2c1CN(C(=O)C1CCN(C)CC1)C2(C)C,78.8%,-1.54% (active),,2.91% (active),16.1%,-35.7% (active),-19.1% (active),9.19% (active),9.19% (active),57.8%,19.2%,80.9%,49.2%,54.2%,39.8%,7.55% (active),7.27% (active),4.42% (active),11.5%,
Cc1[nH]c(/C=C2\C(=O)Nc3ccc(F)cc32)c(C)c1C(=O)NC[C@H](O)CN1CCOCC1,19.1%,9.81% (active),,60.5%,36.2%,21.4%,29.9%,,17.7%,44.9%,27.6%,-1.44% (active),50.1%,23.8%,4.97% (active),30.5%,33%,15.7%,96.7%,
CN(C)C/C=C/C(=O)Nc1cc2c(Nc3ccc(F)c(Cl)c3)ncnc2cc1O[C@H]1CCOC1,-6.21% (active),-2.13% (active),,-3.99% (active),5.5% (active),-81.4% (active),-42.3% (active),-73.5% (active),-57.5% (active),4.87% (active),3.6% (active),12.2%,-10.4% (active),-84.9% (active),5.36% (active),-40.4% (active),6.13% (active),-13.5% (active),8.32% (active),
CC12O[C@H](C[C@@H](OC(=O)CCC(=O)O)[C@H]1O)n1c3ccccc3c3c4c(c5c6ccccc6n2c5c31)C(=O)NC4=O,15%,21.2%,,50.6%,48%,-19% (active),-6.1% (active),15.9%,33.8%,42.9%,38.9%,-15.9% (active),2.26% (active),19.4%,,-30.6% (active),7.97% (active),5.17% (active),43.2%,23.3%
CC1=CC2c3oc(-c4ccccc4)c(C(=O)c4ccccc4)c3CNC2C=C1 (stereo not given),97.2%,84.2%,,80.7%,94%,103%,87.9%,86.2%,111%,107%,88.5%,72.2%,96%,87.4%,94.8%,100%,76.1%,101%,91.6%,
